Reference: publication PMC7819943, “Rice protein-binding microarrays: a tool to detect cis-acting elements near promoter regions in rice”
Whole data set: some 35,000 sequences, median “fluorescence intensity (a.u.)” near 10,000, cut for the highest 2% near 52,000. The entries come from a sample that favours the highest values as a whole.

Biological target: T1, OsWOX13 (Oryza sativa, UniProt Q5QMM3 1-267)
T1 sequence: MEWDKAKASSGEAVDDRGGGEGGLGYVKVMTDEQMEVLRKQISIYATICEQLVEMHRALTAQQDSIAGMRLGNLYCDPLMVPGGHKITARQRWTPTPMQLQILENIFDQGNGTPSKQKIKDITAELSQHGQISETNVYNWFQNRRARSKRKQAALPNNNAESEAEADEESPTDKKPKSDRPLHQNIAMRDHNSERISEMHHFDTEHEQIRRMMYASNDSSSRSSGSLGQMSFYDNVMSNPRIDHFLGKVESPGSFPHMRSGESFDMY
Assay: protein-binding microarray (RPBM); PBS, 2% BSA, 51.3 ng/ul salmon testes DNA, 50 uM zinc acetate, 200 nM TF, 25 C, 1 h; high values mean tight binding
Details: protein: recombinant; tags: N-terminal polyhistidine and DsRed monomer fusion (pET32a); label: CyDye5-dUTP incorporated in the synthesized complementary strand; 3' TTTTT single-stranded linker to array surface; dsDNA, one strand shown
Method in brief: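 The binding signal for each feature is its fluorescence intensity in arbitrary units. An Axon 4000B scanner was used to read a custom Agilent array that had been made double-stranded with Cy5-dUTP primer extension, blocked with 2% BSA, incubated at 25 °C for 1 h with 200 nM protein in PBS, 2% BSA, salmon testes DNA and 50 µM zinc acetate, and washed. The protein was an N-terminal polyhistidine–DsRed transcription factor fusion from E. coli BL21-CodonPlus, purified on Ni–NTA.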

| Sequence | binding signal |
| --- | --- |
| TATATATATATAATTATGCATCCTGGTTAGCAATTAATGTCGGAGTCACCTAGTGCAG | 3400 fluorescence intensity (a.u.) |
| AAACTTCATTTAGTAGATTGATTTTCTTAACCGAATATAGCGGAGTCACCTAGTGCAG | 9560 fluorescence intensity (a.u.) |
| TGCACGCTAATTTGCCTTGCTGCTGCTGCTACTAGGGCGGCGGAGTCACCTAGTGCAG | 4920 fluorescence intensity (a.u.) |
| GTGAAAATGATTGGTCTTTTGATTAACATATGCAGCTTATCGGAGTCACCTAGTGCAG | 53300 fluorescence intensity (a.u.) |
| GTACTTGATAGTTCAGTGATAAGGGGTGTGATTTCAACCCCGGAGTCACCTAGTGCAG | 4490 fluorescence intensity (a.u.) |
| AGATTAATTAGGCTTAATAGATTCGTCTACGTTTAATACTCGGAGTCACCTAGTGCAG | 20900 fluorescence intensity (a.u.) |
| CGTTTCTGATTTGATTCTTCCAAATTTTGGGTTCCTGATTCGGAGTCACCTAGTGCAG | 24800 fluorescence intensity (a.u.) |
| TTATGACCGGTTTTGATTAGTTAAGAGACGCCAGATATCTCGGAGTCACCTAGTGCAG | 14300 fluorescence intensity (a.u.) |
| TTTCGTGATAATTTTGTGTGCAATCACAACAATTTGAAATCGGAGTCACCTAGTGCAG | 6180 fluorescence intensity (a.u.) |
| GTTTTAGCTAATATTTAATTAATCATGTGCTAATGAGCTACGGAGTCACCTAGTGCAG | 8590 fluorescence intensity (a.u.) |
| TATTCAATCATCCAAGGTTTGCATATCATTGACCGGCGTGCGGAGTCACCTAGTGCAG | 14400 fluorescence intensity (a.u.) |
| CACCATTATTGCCAATTATCCTTGCTTGCGTGGTAGAGTACGGAGTCACCTAGTGCAG | 26200 fluorescence intensity (a.u.) |
| GTCACATCATTCTAATTTCAATTAAACTTCAAATTTTGGCCGGAGTCACCTAGTGCAG | 12900 fluorescence intensity (a.u.) |
| AGTTTTCAAAATTTGACTTTAAAATTTAAATCTTAAATCACGGAGTCACCTAGTGCAG | 3970 fluorescence intensity (a.u.) |
| CACTTAATCATATTCATCATATTCAAACGGGACCTAAGGGCGGAGTCACCTAGTGCAG | 8880 fluorescence intensity (a.u.) |
| TTTGTTATAATTGATATTTAATTAATCATATGGTAATTACCGGAGTCACCTAGTGCAG | 27800 fluorescence intensity (a.u.) |
| AAGCAATATAATTGTTTCTCTAATTAGGAGTTATACATGTCGGAGTCACCTAGTGCAG | 19000 fluorescence intensity (a.u.) |
| AGTTATAATGGAATTAATTATAATTATAGTATAGTTAGATCGGAGTCACCTAGTGCAG | 28600 fluorescence intensity (a.u.) |
| CATTGATGACACAAAATAGTAGCAACTAAACAAACCAGAACGGAGTCACCTAGTGCAG | 6690 fluorescence intensity (a.u.) |
| CTGACTTTGTCATACGTCTATGATTTGCCACTGACTTTATCGGAGTCACCTAGTGCAG | 4530 fluorescence intensity (a.u.) |
| AACATTGATTAATATTGGTCAAAATATTTTCAACTCTAAACGGAGTCACCTAGTGCAG | 19200 fluorescence intensity (a.u.) |
| TGTTAAATTATATCTAAGGAAACCGGTTTTGATTTCCTTCCGGAGTCACCTAGTGCAG | 11100 fluorescence intensity (a.u.) |
| CTGTGATAATCTGTCTTCCTGTGATACCAGCACTGTTTCCCGGAGTCACCTAGTGCAG | 3340 fluorescence intensity (a.u.) |
| CATGATTGAAACATTACTTGATGGCTTCTGGTCCTACCCACGGAGTCACCTAGTGCAG | 53900 fluorescence intensity (a.u.) |
| TAAATTATTTTCTATTTATAAATATGTCGTTTGCCTTATTCGGAGTCACCTAGTGCAG | 4180 fluorescence intensity (a.u.) |
| AAGATAATGATGTAGACACGCAATCTGCGCGGGCCCACCACGGAGTCACCTAGTGCAG | 6040 fluorescence intensity (a.u.) |
| TCTAAATTTTCATGACATGGTACCATACTACAAATCCATCCGGAGTCACCTAGTGCAG | 9500 fluorescence intensity (a.u.) |

| Sequence | binding signal |
| --- | --- |
| ATTAGATTGACTATAGATGAATTGAAGACAGTAGTGGGCTCGGAGTCACCTAGTGCAG | 49500 fluorescence intensity (a.u.) |
| ATACTGTCATCAATTGATTACTCTGACCGTCGATCACACACGGAGTCACCTAGTGCAG | 34100 fluorescence intensity (a.u.) |
| GAATTAGCTTGATTGACAGAAACAAATGGCTACAACTACACGGAGTCACCTAGTGCAG | 50600 fluorescence intensity (a.u.) |
| TCTAAATCATTTTAATCATGGTACAGATCTACTGATAATACGGAGTCACCTAGTGCAG | 7740 fluorescence intensity (a.u.) |
| TCTATAAATTGAACATGTTTCAAACCAGGCTTGCAAGTTGCGGAGTCACCTAGTGCAG | 15500 fluorescence intensity (a.u.) |
| TATGAATGACATATAAACAGATAATCGTGTTCACCGAATGCGGAGTCACCTAGTGCAG | 20900 fluorescence intensity (a.u.) |
| AGTCTAATTGAGTGATTGTATACATGTTCAATGTTCATGGCGGAGTCACCTAGTGCAG | 65300 fluorescence intensity (a.u.) |
| TTAATTAATTTCTCTAATGATTCTCAATCTTGTGTTCTTCCGGAGTCACCTAGTGCAG | 28300 fluorescence intensity (a.u.) |
| ATTTAAATTTCCATCCTTAAATTTGAAGGTGATTTTGAGGCGGAGTCACCTAGTGCAG | 21500 fluorescence intensity (a.u.) |
| GACTTTAATGATGCTGACACCGGCTTAATTAGTATTGCGGCGGAGTCACCTAGTGCAG | 8560 fluorescence intensity (a.u.) |
| TACTTTGATTTGCACACAATCAAATGTACAGTAGTACATGCGGAGTCACCTAGTGCAG | 28500 fluorescence intensity (a.u.) |
| AGAAATTGATTATGGATGAGTGCCCTTCTGCCTATTATGTCGGAGTCACCTAGTGCAG | 55900 fluorescence intensity (a.u.) |
| ATTCTTAAATTGTTTTAACTAATACTTAATCAGCCATGAACGGAGTCACCTAGTGCAG | 7790 fluorescence intensity (a.u.) |
| TCTGTCTGATTTGTAATCTTTTCCCTTGGCTTTGAGCGTGCGGAGTCACCTAGTGCAG | 29400 fluorescence intensity (a.u.) |
| CCTTAATTAACTAACATTCAGTCAGTTAGTCACCGGATAGCGGAGTCACCTAGTGCAG | 52600 fluorescence intensity (a.u.) |
| ATATGATTAATATTTTATGCGATTAATATTTTATGCGTGACGGAGTCACCTAGTGCAG | 41400 fluorescence intensity (a.u.) |
| GATTATAATTTGTAAGATAATTGACCATGGAGAAGATTCACGGAGTCACCTAGTGCAG | 16300 fluorescence intensity (a.u.) |
| AAACGATTGATCACAATCCACGCATCGTGCCTCTCTCGCCCGGAGTCACCTAGTGCAG | 14300 fluorescence intensity (a.u.) |
| CTTTGACAGACAGATATCCATTCATACGTGCACAGGCGACCGGAGTCACCTAGTGCAG | 55300 fluorescence intensity (a.u.) |
| TATTTAAATTCAAATTGAAATTCAAATTTAAATCGGATATCGGAGTCACCTAGTGCAG | 16800 fluorescence intensity (a.u.) |
| ATATATATATATATATATATATATATATATATAAACCCAACGGAGTCACCTAGTGCAG | 24000 fluorescence intensity (a.u.) |
| AATGATGGAGGATAATTTATATGCTAAATTATAAACTTGTCGGAGTCACCTAGTGCAG | 57700 fluorescence intensity (a.u.) |
| CAAATTAACTGGAAATTTTGAAGCATCCATGTTCTGTGAGCGGAGTCACCTAGTGCAG | 46600 fluorescence intensity (a.u.) |
| TTGATTTGATTGGGTTGGTTCCAAATTATATTCTGTGATTCGGAGTCACCTAGTGCAG | 57600 fluorescence intensity (a.u.) |
| TTACAGATTGGCCCCTGTATTTCTCTCTCTCGTCTCTCCTCGGAGTCACCTAGTGCAG | 24800 fluorescence intensity (a.u.) |
| TATAATTGATTATTTTAATTTCTTTTGCTATTAATAGTCACGGAGTCACCTAGTGCAG | 64700 fluorescence intensity (a.u.) |
| CCATTACGTGATCACAGATTGATCAAGAAATGCTTGACGACGGAGTCACCTAGTGCAG | 19600 fluorescence intensity (a.u.) |
